We go through 5 compounds from PubChem BioAssay.

The test system of test [1] is Plasmodium falciparum Sir2 (PF13_0152, Sir2A). In words: Plasmodium falciparum Sir2A binding compounds – biochemical, small-molecule microarray, 635 nm fluorescence, primary screen (AID 1098).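 Note: score merges spot fluorescence intensity with its signal-to-noise ratio.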 The note with it: fluorescence 635 nm, higher = more signal.
Test [2] can be described thus: probe aDKK1 binding to arrayed compounds – biochemical, biotinylated probe, 635/667 nm fluorescence, primary screen (AID 1099).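 Note: score merges 667nm spot fluorescence with signal to noise across triplicate slides.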 As to conditions: small-molecule microarray, higher = more signal.
A short description of test [3]: probe aCHRDL2 binding to arrayed compounds – biochemical, biotinylated probe, 635/667 nm fluorescence, primary screen (AID 1100). The note with it: small-molecule microarray, higher = more signal.
Test [4] can be described thus: change in splice reporter luminescence, either direction, cell-based, HEK293, spliceosome inhibition project, primary screen (AID 1101).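 Note: HEK293 cells carrying a splicing-competent luciferase reporter gene; test concentration not given here.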 The note with it: HEK293 splicing luciferase reporter, 24 h, higher = more signal, called active from +8 up or from −8 down.
Test [5] concerns the target Fibroblast growth factor 10 (Homo sapiens) (UniProt O15520). The test is described as follows: compounds binding fibroblast growth factor 10 – biochemical, small-molecule microarray, 635 nm fluorescence, primary screen (AID 1102). As to conditions: FGF10 binding, fluorescence 635 nm, higher = more signal.
Test [6] deals with glycogen synthase kinase-3 (GSK3A per assay name; protocol says GSK3B). In words: compounds binding glycogen synthase kinase-3 – biochemical, small-molecule microarray, 635 nm fluorescence, GSK3A, primary screen (AID 1103). Note: the record names both GSK3A and GSK3B. As to conditions: fluorescence 635 nm, higher = more signal.
The target in test [7] is Epidermal growth factor receptor (Homo sapiens) (UniProt P00533). In words: compounds binding epidermal growth factor receptor – biochemical, small-molecule microarray, 635 nm fluorescence, primary screen (AID 1104).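 Note: score merges 667 nm emission intensity with spot signal to noise over triplicate slides.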 As to conditions: EGFR binding, higher = more signal.
Epidermal growth factor receptor (Homo sapiens), sequence (P00533 whole entry, looked up): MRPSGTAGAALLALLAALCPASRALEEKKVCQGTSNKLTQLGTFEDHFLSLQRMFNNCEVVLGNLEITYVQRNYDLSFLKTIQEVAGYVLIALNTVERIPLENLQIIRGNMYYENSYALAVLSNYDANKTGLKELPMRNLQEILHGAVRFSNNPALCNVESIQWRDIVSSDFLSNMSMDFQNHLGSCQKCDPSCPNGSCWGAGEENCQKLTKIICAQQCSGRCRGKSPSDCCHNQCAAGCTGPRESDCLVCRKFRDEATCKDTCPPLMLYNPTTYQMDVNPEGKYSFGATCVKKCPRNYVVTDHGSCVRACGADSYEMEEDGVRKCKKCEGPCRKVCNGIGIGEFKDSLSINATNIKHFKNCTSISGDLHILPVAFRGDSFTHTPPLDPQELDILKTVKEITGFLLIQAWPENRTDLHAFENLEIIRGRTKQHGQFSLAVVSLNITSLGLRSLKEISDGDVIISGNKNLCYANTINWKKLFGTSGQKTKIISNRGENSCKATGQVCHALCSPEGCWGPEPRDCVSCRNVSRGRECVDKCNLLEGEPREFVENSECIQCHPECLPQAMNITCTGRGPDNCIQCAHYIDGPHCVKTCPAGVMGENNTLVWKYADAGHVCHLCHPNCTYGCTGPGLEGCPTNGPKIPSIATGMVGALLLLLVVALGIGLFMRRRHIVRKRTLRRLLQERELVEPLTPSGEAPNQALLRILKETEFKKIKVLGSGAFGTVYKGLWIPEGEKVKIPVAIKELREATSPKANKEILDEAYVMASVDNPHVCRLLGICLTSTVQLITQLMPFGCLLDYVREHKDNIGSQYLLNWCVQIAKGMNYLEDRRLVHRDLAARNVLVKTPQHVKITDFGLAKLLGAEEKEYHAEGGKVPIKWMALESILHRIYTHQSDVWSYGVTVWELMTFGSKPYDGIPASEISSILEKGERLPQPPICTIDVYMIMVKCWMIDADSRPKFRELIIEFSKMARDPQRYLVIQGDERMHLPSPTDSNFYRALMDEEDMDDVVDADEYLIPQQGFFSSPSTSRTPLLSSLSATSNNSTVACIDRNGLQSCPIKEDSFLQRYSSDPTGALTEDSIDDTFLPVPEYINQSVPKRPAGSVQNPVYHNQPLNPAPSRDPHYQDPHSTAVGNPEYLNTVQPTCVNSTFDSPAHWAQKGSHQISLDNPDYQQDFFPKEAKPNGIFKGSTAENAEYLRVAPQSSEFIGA
For test [8], the target named is Follistatin-related protein 3 (Homo sapiens) (UniProt O95633). In words: compounds binding follistatin-related protein 3 – biochemical, small-molecule microarray, 635 nm fluorescence, primary screen (AID 1105).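 Note: score merges emission near 667 nm and signal to noise per printed spot across three slides.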 The note with it: FSTL3 binding, higher = more signal.
Follistatin-related protein 3 (Homo sapiens), sequence (O95633 whole entry, looked up): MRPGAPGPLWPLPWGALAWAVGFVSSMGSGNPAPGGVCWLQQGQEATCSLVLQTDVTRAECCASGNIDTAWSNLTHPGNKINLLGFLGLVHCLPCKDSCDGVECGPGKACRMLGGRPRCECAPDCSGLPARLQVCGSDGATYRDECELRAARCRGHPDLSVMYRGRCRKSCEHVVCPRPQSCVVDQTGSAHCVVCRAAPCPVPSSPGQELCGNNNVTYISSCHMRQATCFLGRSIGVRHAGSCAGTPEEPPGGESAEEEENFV
In test [9] the target is Dickkopf-related protein 1 (Homo sapiens) (UniProt O94907). In words: small molecules binding DKK1 protein – biochemical, small-molecule microarray, 635 nm fluorescence scan, primary screen (AID 1106).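 Note: score merges emission near 667 nm with signal to noise over three replicate slides.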 The note with it: higher = more signal.
Dickkopf-related protein 1 (Homo sapiens), sequence (O94907 whole entry, looked up): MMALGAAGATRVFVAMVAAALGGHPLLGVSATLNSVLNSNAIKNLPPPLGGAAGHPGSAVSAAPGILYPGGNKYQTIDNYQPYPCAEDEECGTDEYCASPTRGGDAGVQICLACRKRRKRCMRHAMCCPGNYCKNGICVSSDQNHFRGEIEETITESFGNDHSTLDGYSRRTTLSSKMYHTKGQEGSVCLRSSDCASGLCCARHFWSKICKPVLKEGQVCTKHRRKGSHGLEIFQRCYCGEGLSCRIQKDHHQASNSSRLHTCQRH
For test [10], the system named is Inhibin beta A chain (activin A). The test is described as follows: small molecules binding activin A – biochemical, small-molecule microarray, 635 nm fluorescence scan, primary screen (AID 1107).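 Note: mouse activin A protein probed at 4.33 µg/mL on printed slides; score merges bound-protein fluorescence near 667 nm with spot signal-to-noise.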 The note with it: INHBA, higher = more signal.
In test [11] the test system is Human papillomavirus type 1a protein E7 (residues 44-93). The test is described as follows: small molecules binding HPV E7 44-93 – biochemical, small-molecule microarray, residues 44-93, 635 nm fluorescence, primary screen (AID 1108).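 Note: E7 fragment applied at 1 µg/mL in TBST for 1 h at 4 C; score combines spot fluorescence with its signal to noise ratio.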 As to conditions: fluorescence 635 nm, higher = more signal.
The nature of test [12]: hepatitis C replication reporter changes, two-sided – Huh7 cells, luciferase reporter, HCV replication inhibitor project, primary screen (AID 1109).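 Note: huh7 hepatoma cells harbouring a luciferase neomycin HCV replicon reporter; luciferase luminescence as measure of HCV replicon replication; test concentration not given here.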 As to conditions: Huh7 HCV replicon luciferase reporter, 48 h; higher = more signal.
Test [13] concerns the target Left-right determination factor 2 (Homo sapiens) (UniProt O00292). The test is described as follows: small molecules binding LEFTY2 protein – biochemical, small-molecule microarray, 635 nm fluorescence scan, primary screen (AID 1110). As to conditions: higher = more signal.
For test [14], the target named is Calmodulin-1 (Homo sapiens) (UniProt P0DP23). The test is described as follows: small molecules binding calmodulin-1 with EGTA – biochemical, small-molecule microarray, Cy5-labelled CALM1, profiling panel (AID 1111).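 Note: labelled calmodulin applied in Tris saline Tween buffer holding calcium plus EGTA and DTT.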 The note with it: Cy5-CALM1 binding fluorescence, higher = more signal.
Test [15] shares this target. The test is described as follows: small molecules binding Ca-loaded calmodulin-1 – biochemical, small-molecule microarray, Cy5-labelled CALM1, plus calcium, artefact control for SMM control-protein annotation, profiling panel (AID 1112).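 Note: score merges spot fluorescence with signal to noise from triplicate slides.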 As to conditions: Cy5-CALM1 binding fluorescence, higher = more signal.
The nature of test [16]: probe aWnt5a binding to arrayed compounds – biochemical, biotinylated probe, 635/667 nm fluorescence, primary screen (AID 1113).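 Note: score merges 667 nm fluorescence intensity with signal-to-noise per printed feature.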 The note with it: small-molecule microarray, higher = more signal.
The nature of test [17]: probe aShh binding to arrayed compounds – biochemical, biotinylated probe, 635/667 nm fluorescence, primary screen (AID 1114).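 Note: probe is biotin-labelled aShh protein from a stem cell growth factor screen; measures binding of labelled protein to compounds printed on the slide; score merges feature fluorescence at 667 nm with signal-to-noise.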 The note with it: small-molecule microarray, higher = more signal.
Test [18] can be described thus: probe aNog binding to arrayed compounds – biochemical, biotinylated probe, 635/667 nm fluorescence, primary screen (AID 1115).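 Note: probe is biotinylated aNog protein used at 0.15 µg/mL for 1 h at 4 C; z-score combines 667 nm fluorescence of each spot with its signal to noise.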 As to conditions: small-molecule microarray, higher = more signal.
For test [19], the target named is Torsin-1A-interacting protein 1 (Homo sapiens) (UniProt Q5JTV8). In words: compound microarray binding of lysate hLAP1 – cell lysate, small-molecule microarray, COS7 lysate, 635/667 nm fluorescence, primary screen (AID 1116). The note with it: 635 nm fluorescence, higher = more signal.
Torsin-1A-interacting protein 1 (Homo sapiens), sequence (Q5JTV8 whole entry, looked up): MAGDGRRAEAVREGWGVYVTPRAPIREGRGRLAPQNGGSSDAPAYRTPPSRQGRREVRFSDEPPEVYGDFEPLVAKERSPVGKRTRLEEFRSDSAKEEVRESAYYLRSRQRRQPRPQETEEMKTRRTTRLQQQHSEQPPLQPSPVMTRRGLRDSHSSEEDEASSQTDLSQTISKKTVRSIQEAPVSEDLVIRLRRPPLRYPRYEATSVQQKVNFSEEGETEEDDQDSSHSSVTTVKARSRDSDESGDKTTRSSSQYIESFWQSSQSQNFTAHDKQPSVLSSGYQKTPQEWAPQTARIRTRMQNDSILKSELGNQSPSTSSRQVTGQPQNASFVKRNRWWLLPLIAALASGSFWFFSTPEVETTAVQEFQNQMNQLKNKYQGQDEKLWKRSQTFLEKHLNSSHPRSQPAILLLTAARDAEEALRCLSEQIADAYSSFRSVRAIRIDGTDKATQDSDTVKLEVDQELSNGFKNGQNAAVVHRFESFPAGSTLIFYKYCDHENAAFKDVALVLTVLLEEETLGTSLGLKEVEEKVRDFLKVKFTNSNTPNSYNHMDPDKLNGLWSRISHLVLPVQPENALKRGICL
For test [20], the target named is Alpha-bungarotoxin (Bungarus multicinctus) (UniProt P60615). The test is described as follows: compounds binding labelled alpha-BTX control protein – biochemical, small-molecule microarray, Alexa647 label, 635/667 nm fluorescence, artefact control for SMM control protein annotation, profiling panel (AID 1117). As to conditions: alpha-BTX-A647 binding fluorescence, higher = more signal.
Alpha-bungarotoxin (Bungarus multicinctus), sequence (P60615 whole entry, looked up): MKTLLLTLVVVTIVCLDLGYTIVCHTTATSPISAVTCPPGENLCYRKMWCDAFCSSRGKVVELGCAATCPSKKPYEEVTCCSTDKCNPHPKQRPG

Each structure is given as a SMILES string. Calls of active or inactive are those of the source.

Fibroblast growth factor 10 (Homo sapiens), sequence (O15520 whole entry, looked up): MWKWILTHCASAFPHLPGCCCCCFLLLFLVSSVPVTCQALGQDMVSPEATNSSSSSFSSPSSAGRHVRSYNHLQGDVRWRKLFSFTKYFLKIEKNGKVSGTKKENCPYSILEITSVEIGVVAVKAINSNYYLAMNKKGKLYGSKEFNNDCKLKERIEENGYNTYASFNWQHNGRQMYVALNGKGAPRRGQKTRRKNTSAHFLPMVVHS
Left-right determination factor 2 (Homo sapiens), sequence (O00292 whole entry, looked up): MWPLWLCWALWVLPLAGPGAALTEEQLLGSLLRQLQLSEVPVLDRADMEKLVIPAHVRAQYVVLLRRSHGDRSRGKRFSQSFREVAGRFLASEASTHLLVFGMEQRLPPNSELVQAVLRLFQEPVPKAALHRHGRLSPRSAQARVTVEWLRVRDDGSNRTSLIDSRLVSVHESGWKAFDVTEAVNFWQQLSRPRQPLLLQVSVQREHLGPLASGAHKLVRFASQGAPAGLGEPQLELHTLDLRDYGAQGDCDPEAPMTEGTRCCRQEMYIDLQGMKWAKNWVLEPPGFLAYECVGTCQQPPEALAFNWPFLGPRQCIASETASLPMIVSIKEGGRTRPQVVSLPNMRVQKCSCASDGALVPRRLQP

In the case of `C=CCOC(=O)[C@@H]1[C@H]2C(=O)O[C@H](c3ccccc3)[C@H](c3ccccc3)N2[C@H](c2ccc(OCCOC(=O)[C@H]3C[C@H]4C(=O)N[C@@H](CCCCNC(C)=O)C(=O)N4[C@H]3c3cccc(OCCO)c3)cc2)[C@@]12C(=O)Nc1ccc(I)cc12`, the composite z-score in test [1] turned out to be 1.52; in [2], 0.453; in [3], 0.182; in test [5], 0.909; in [6], 1.32; in test [7], 0.771. For the same compound, the composite z-score was 1.23 in [8]; 1.45 in test [9]; 0.124 in test [10]; 0.721 in [11]; 0.642 in test [13]; 0.277 in [14]. Moreover, the composite z-score is -0.759 in [15]; -0.096 in [16]; 0.0725 in [17]; -0.0317 in [18]; 0.97 in [19]; 1.54 in test [20]. The z-score in test [4] was 0.357 (inactive); in test [12], -1.03.
Consider `O=c1cccc(-c2cccc(Cl)c2)o1`, for which the composite z-score came out at 0.261 in test [1]; 0.177 in test [2]; 0.114 in [3]; 0.227 in test [5]; 0.415 in [6]; 0.167 in test [7]. Besides, the composite z-score was 0.149 in test [8]; -0.0521 in test [9]; 0.338 in [10]; 0.0546 in [11]; 0.128 in test [13]; -0.137 in test [14]. Moreover, the composite z-score in [15] is -0.137; in test [16] it was -0.228; in [17], -0.338; in [18], -0.229; in [19], 0.432; in [20], 0.0698. In addition, the z-score in test [4] was 0.269 (inactive); in test [12] it was 0.268.
On to `C=C(CCCC)/C(=C/C[C@@H](OC(=O)c1ccncc1)c1cccc(OCCO)c1)c1cnc2ccccc2c1`, for which the composite z-score in test [1] turned out to be 0.148; in test [2] it was 0.11; in [3], 0.563; in test [5], 1.52; in test [6] it was 0.667; in test [7] it was 1.27. Also, the composite z-score came to 1.56 in [8]; 0.895 in test [9]; 1.67 in test [10]; 1.3 in test [11]; 0.742 in test [13]; 0.185 in [14]. Besides, the composite z-score in [15] was -0.472; in test [16] it was 0.0037; in test [17], -0.0035; in test [18], -0.103; in test [19], 1.49; in test [20], 2.58. The figures for the z-score in [4] and in [12] were -0.562 (inactive) and -1.96, respectively.
Regarding `CC(C)CNC(=O)[C@@]1(c2ccc([N+](=O)[O-])cc2)CC(=O)N(C2CCCCC2)[C@@H]1c1ccc(CO)cc1I`, the composite z-score in test [1] was 1.67; in [2], 0.349; in test [3], 0.641; in [5], 0.489; in [6], -0.198; in test [7] it was -0.519. For the same compound, the composite z-score was -0.16 in test [8]; -0.477 in [9]; 0.138 in test [10]; 1.11 in test [11]; -0.609 in [13]; 0.779 in test [14]. Also, the composite z-score was 0.379 in test [15]; -0.0417 in [16]; -0.16 in test [17]; -0.279 in [18]; 0.341 in test [19]; 0.817 in test [20]. Moreover, the results for the z-score in [4] and in test [12] were -0.721 (inactive) and -2.3, respectively.
Turning to `C=CC[C@H](OC(=O)Nc1ccc(OC)cc1)c1ccc(O)c2ccccc12`, the composite z-score in test [1] came to 1.24; in [2] it was 0.121; in test [3], 0.0255; in [5] it was 0.82; in test [6], 1.29; in test [7] it was 0.547. The composite z-score in test [8] came out at 1.26; in test [9], 0.92; in [10] it was 1.05; in test [11], 1.07; in [13] it was 0.848; in test [14] it was 0.107. Also, the composite z-score in test [15] was -0.636; in [16], 0.0511; in test [17] it was 0.0469; in test [18], 0.241; in test [19], 0.505; in test [20], 1.78. In addition, the z-score in [4] is 3.32 (inactive); in [12] it was -3.63.
